PubChem BioAssay (NCI)
The panel holds about 83,000 compounds, 20% with a hit somewhere; the sample as a whole holds those more often.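 Single-concentration screen, 48 h exposure, 96-well plates. Endpoint: percent growth. Below 10 = active.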 Values without a mark were called inactive. Active and inactive are the calls of the source.

Tested on: HL-60(TB) leukemia
Assay: NCI-60 one-dose screen, 48 h (100 = growth as untreated, 0 = no growth, -100 = all killed)
Conditions: 10 µM unless noted

SMILES | growth
COc1cc(/C=N/NC(=O)CCN2c3ccccc3Sc3ccccc32)cc(OC)c1OC | 77.9%
O=C(COc1cccc(/C=C2/Oc3ccccc3C2=O)c1)Nc1nccs1 | -72.9% (active)
N=c1c(C(=O)OCc2ccccc2)ncc(CCl)n1O | 81.4%
Cc1noc(C)c1-c1cc(O)cc(C(O)c2ccccc2)c1 (stereo not given) | 10%
CC/C=C\C[C@H](O)C/C=C1/C(=O)C=C[C@@H]1C/C=C\CCCC(=O)OCCS(=O)(=O)c1ccccc1 | 62.1%
Cc1cc2c(cc1C)[n+](Cc1ccc3ccccc3c1)cn2Cc1ccc2ccccc2c1 | -60% (active)
CCOC(=O)c1[nH]c(C)c(C(=O)O)c1C | 91.6%
Cn1ncc(CC(=O)O)c1-n1nnc2cc(Cl)ccc2c1=O | 97.2%
Cc1nn2c(-c3nc4ccc(Cl)cc4[nH]3)c(-c3ccc(F)cc3)nc2s1 | 117%
O=C(Nc1cc(Cl)cc2c1-c1ccc(Cl)cc1C2O)C(Cl)Cl (stereo not given) | 76.2%
Cn1c2ccccc2c2nn(Cc3ccccc3)c(=O)nc21 | 110%
COc1cc2c(cc1OC)[C@H](C(=O)O)[C@@H](c1ccc(OC(C)C)c(OC)c1)N(C)C2=O | 94.9%
CC(C)C[C@H](C(=O)N[C@H](C(N)=O)C(C)C)N1CC=CCN(OCc2ccccc2)S1(=O)=O | 119% [2.5 µM]
COc1cc(-c2n/c(=C\c3c(O)[nH]c4ccc(Cl)cc34)cc3c2=Nc2ccccc2-3)cc(OC)c1OC | 48.3%
c1ccc(Cn2nc3c(c2-c2ccccc2)-c2oncc2CC3)cc1 | 92.2%
Clc1ccc2c(NCCCN3CCN(c4nc(N5CCOCC5)nc5ccccc45)CC3)ccnc2c1 | -51.5% (active)
O=C(Oc1ccc([N+](=O)[O-])cc1)c1ccc(CBr)cc1 | 71.8%
CCN(CC)CCCN1C(=O)c2c(c(C)c3c(oc4ccc(OC)cc43)c2C)C1=O | 97.6%
C=C1C(=O)O[C@H]2[C@H]1CC/C(COC(=O)c1cc3ccccc3o1)=C\CC[C@@]1(C)O[C@@H]21 | -2.94% (active)
CC(C)C(C(=O)CCN(C)C)c1ccc(Cl)cc1 (stereo not given) | 81.4%

SMILES | growth
COc1cc(-c2nc3ccccc3[nH]2)ccc1OCC(=O)N=Nc1c(O)[nH]c2ccccc12 | 79.8%
c1ccc2c(-c3c[nH]c4ccccc34)c3c(cc2c1)[nH]c1ccccc13 | 51.5%
CC1(C)S[C@@H]2[C@H](NC(=O)[C@H](C(=O)O)c3cccs3)C(=O)N2[C@H]1C(=O)O | 106%
Cn1cc(-c2nnc(-c3cn(C)c4ncc(Br)cc34)o2)c2ccccc21 | 99%
Cc1ccccc1C(=O)c1ccccc1C(=O)O | 106%
O=C1CCn2c1c(O)c1ccccc1c2=O | 110%
Cc1ccc(Nc2nc(N)nc(CSCC(=O)NN)n2)cc1 | 20.5%
CCCCn1c(=O)c(-c2cc(-c3ccc(Cl)cc3)nc(-c3ccc(Cl)cc3)c2)cc2cc(Cl)ccc21 | 100%
CN(C)C(=S)N/N=C\C=N/NC(=S)N(C)C | -23% (active)
Cc1cc(C)c(/C=C2\C(=O)Nc3ccc(NC(=O)CCCCCCC(=O)NO)cc32)[nH]1 | 19.4%
COc1ccc(/C=C/C(=O)c2cc(OC)c(OC)c(OC)c2)cc1OCC(=O)Nc1nc2ccc(OC(F)(F)F)cc2s1 | 6.61% (active)
COC1=C(OC)C(=O)C(CCCCCCCCCCO)=C(C)C1=O | 76.8%
Cc1cccc(N2CCC(=O)NC2=S)c1 | 98.6%
CN1CCN(C(=O)c2ccc(NC(=O)c3cc4c(nn3)NCCN4Cc3cc(Cl)ccc3Cl)cc2)CC1 | 43%
COc1ccc(C(=O)/C=C/c2cc(-c3ccc4c(c3)OCO4)n[nH]2)cc1OC | 42.9%
COc1cc(C2CC(=O)Nc3c2ccc2ccccc32)cc(Br)c1OC (stereo not given) | -15.2% (active)
COc1ccc2c3c(c(OCCCN(C)C)nc2c1)-c1ccc(Cl)cc1C3=O | 70.7%
O=C(O)CCC(NC(=O)OCc1ccccc1)C(=O)O (stereo not given) | 108%
Fc1cc(-c2nnc3sc(-c4ccc(Cl)cc4Cl)nn23)c(Cl)cc1Cl | 161%
CC1(C)CC(=O)c2c(nc3ccc(Cl)cc3c2-c2ccccc2)C1 | 82.3%
